Hit rate of the full screen: of about 69,000 compounds, about 8,600 (12%) showed an effect of 50% or more. This is one part of a sample in which strong results are shown more often than they occur.
Tested on: Plasmodium berghei
Assay: Screen against P. berghei liver stage (PbLuc), transformed with Luciferase, at 10uM
Type: functional, HepG2
Conditions: tested at 10 uM

Row | SMILES | INHIBITION
1 | CN(C)CC1CN(Cc2ccc3c(c2)OCO3)Cc2nccn2C1 (stereo not given) | 43.8%
2 | COc1cc(F)ccc1NC(=O)NCCNC(=O)OC(C)(C)C | 19.1%
3 | Cc1nc(C2CCCN2CC(=O)N2CCc3ccccc32)no1 (stereo not given) | 46.2%
4 | Cc1ccc(C)c(C(=O)Nc2ccc(OC3CCN(C)CC3)cc2)c1 | 55.8%
5 | CCn1cnnc1CNC(=O)N1CCN(CCc2ccccc2)CC1 | 23.4%
6 | Cc1c(CS(C)(=O)=O)cccc1NCC1CCCCC1 | -0.514%
7 | CN(C)C(=O)C1OC2(CCN(C(=O)c3ccoc3)CC2)c2ccccc21 (stereo not given) | 22.2%
8 | Cn1c(CN2CCC(OCc3cccnc3)CC2)cc2ccccc21 | 56.2%
9 | Cc1cccc(COC[C@]23COC[C@H]2CN(c2ncccn2)C3)n1 | 38.1%
10 | COCc1ncc(CN2CCC3(CCNCC3)CC2)cn1 | 18.5%
11 | Nc1cc(-c2cccs2)nn(CC(=O)NCC2CCCCC2)c1=O | 6.32%
12 | CC(C)CC(=O)N1CCN(C(=O)NC(C)C)CC2(CC(=O)N(C)C2)C1 (stereo not given) | 34.4%
13 | CCCn1cc(-c2ccnc(NC3CCc4ccccc4C3)n2)c(C)n1 (stereo not given) | 89.6%
14 | CCCOc1cc(CNC(=O)Nc2cccc(C(C)=O)c2)ccn1 | 16.6%
15 | CCc1noc(CN2CCN(C(=O)Cc3ccc(F)cc3)CC2)n1 | 52.4%
16 | NC(=O)c1ccccc1Oc1cccc(C2CCCNC2)n1 (stereo not given) | -13.2%
17 | O=S(=O)(CCN1CCN(c2ccccc2O)CC1)c1ccc(Cl)cc1 | -36.3%
18 | CC1=Nc2c(c(O)nn2C(C)C)C(c2cn(C)nc2C)S1 (stereo not given) | 33.3%
19 | O=C(Cc1ccc(F)c(Br)c1)N1CCN(CCO)CC1 | 66.7%
20 | CN(Cc1ccsc1)C(=O)CN1CCCC(Cn2cncn2)C1 (stereo not given) | 17.5%
21 | CN(C)C(=O)COC[C@@H]1CC[C@H]2[C@H](CCN2c2ncccn2)O1 | 0.542%
22 | CN(C)C(=O)CN1CCn2cc(Cn3cccn3)nc2C1 | 38.5%
23 | Cc1ccc(C2(O)CCN(C(=O)Cn3cc(C)c(=O)[nH]c3=O)CC2)nc1 | 30.9%
24 | CC(C)NC(=O)N1CCN(C(=O)C(C)C)CC2(CC(=O)N(C)C2)C1 (stereo not given) | 22.2%
25 | CCCc1nc(CNC2(c3nccs3)CCCC2)cs1 | -15.4%
26 | COc1ccc(CN(C)C2CCN(C(=O)C(C)C)CC2)c2cccnc12 | 8.97%
27 | O=C(O)c1ccccc1-c1ccc(CN2CC(O)C2)cc1 | -13.7%
28 | CC(NC1CCN(CCS(C)(=O)=O)CC1)c1cnn(C(C)C)c1 (stereo not given) | -5.22%
29 | NC(=O)CN1CCOCC(Cc2ccccc2Cl)C1 (stereo not given) | 11.1%
30 | CC1(C)CC(C(=O)N2CCC3(CCC(=O)N(C4CC4)C3)CC2)CCO1 (stereo not given) | 53.3%

Source: ChEMBL document CHEMBL4513216, “Probing the Open Global Health Chemical Diversity Library for Multistage-Active Starting Points for Next-Generation Antimalarials” (ACS Infect Dis, 2020)
